# In PubChem BioAssay (NCATS):
# Records with an inconclusive call do not appear. A call without a number means that no potency is given here. Unmarked numbers belong to inactive results. Active and inactive are the calls of the source. Calls follow the shape of the dose curve; as a rule, active = well fitted inhibition curve with a large enough effect; inconclusive = small, poorly fitted or top-dose-only effect; inactive = flat fitted curve, though single readings scatter.
# What was measured:
# HACAT = assay: qHTS assay to identify novel small-molecules to repurpose for Merkel cell carcinoma treatment (AID 1296009); details: MCC and control cell lines, CellTiter-Glo viability, 72 h; at 44.8 µM (top of the series) unless noted
# Procedure, shortened: (§1)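 After compound transfer in DMSO, plates were kept 72 hr at 37 degree celsius. Luminescent ATP signal from CellTiter-Glo served as viability measure, normalized against DMSO and no-cell controls.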
# MCC-26 = assay: as above; details: MCC and control cell lines, CellTiter-Glo viability, 72 h; series mostly up to 46 µM
# Procedure, shortened: as §1
# MKL-2 = assay: as above; details: MCC and control cell lines, CellTiter-Glo viability, 72 h; series mostly up to 46 µM
# Procedure, shortened: as §1
# NIH3T3 [1] = assay: Cytotoxic Profiling of Annotated Libraries Using Quantitative High-Throughput Screening (AID 1296008); details: Five cell lines viability, CellTiter-Glo ATP luminescence, 48-72 h; max response: active compounds read low
# Procedure, shortened: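 Cytotoxicity was measured as CellTiter-Glo ATP luminescence, read after 10 min at room temperature. Compound treatment of the cells lasted 48 or 72 hr at 37 degrees Celsius in a qHTS format.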
# MCC-13 = assay: qHTS assay to identify novel small-molecules to repurpose for Merkel cell carcinoma treatment (AID 1296009); details: MCC and control cell lines, CellTiter-Glo viability, 72 h; series mostly up to 46 µM
# Procedure, shortened: as §1
# MKL-1 = assay: as above; details: MCC and control cell lines, CellTiter-Glo viability, 72 h; series mostly up to 46 µM
# Procedure, shortened: as §1
# WaGa = assay: as above; details: MCC and control cell lines, CellTiter-Glo viability, 72 h; series mostly up to 46 µM
# Procedure, shortened: as §1
# UISO = assay: as above; details: MCC and control cell lines, CellTiter-Glo viability, 72 h; series mostly up to 46 µM
# Procedure, shortened: as §1
# HEK293T = assay: as above; details: MCC and control cell lines, CellTiter-Glo viability, 72 h; at 44.8 µM (top of the series) unless noted
# Procedure, shortened: as §1
# NIH3T3 [2] = assay: as above; details: MCC and control cell lines, CellTiter-Glo viability, 72 h; at 44.8 µM (top of the series) unless noted
# Procedure, shortened: as §1
# Also: nearly all actives have a fitted effect of over 60% in size.
# Potency is read from the fitted curve at half-maximal effect.
structure (smiles),measurement,setting,value
COc1ccc(-n2nc(CCC(=O)N(C)O)cc2-c2ccc(Cl)cc2)cc1,outcome,HACAT,inactive
same,Potency,MCC-26,inactive
same,Potency,MKL-2,21.1 µM (active)
O=c1[nH]sc2cc(Cl)ccc12,max response,NIH3T3 [1],-92.7%
same,Potency,MCC-13,6.68 µM (active)
same,Potency,MKL-1,inactive
same,Potency,MKL-2,inactive
same,Potency,WaGa,inactive
CCCCCCCCCCCCCCCC[N+](C)(C)Cc1ccccc1,Potency,NIH3T3 [1],11.9 µM (active)
same,Potency,MCC-26,29.9 µM (active)
same,Potency,MKL-1,5.96 µM (active)
same,Potency,MKL-2,0.335 µM (active)
same,Potency,UISO,4.22 µM (active)
CC[C@@]1(O)C(=O)OCc2c1cc1n(c2=O)Cc2c-1nc1ccccc1c2/C=N/OC(C)(C)C,Potency,NIH3T3 [1],0.266 µM (active)
same,Potency,MCC-13,0.0841 µM (active)
same,Potency,MCC-26,0.0944 µM (active)
same,Potency,MKL-2,0.0376 µM (active)
same,Potency,UISO,0.168 µM (active)
same,Potency,WaGa,0.0266 µM (active)
C[C@H](N)C(=O)N[C@@H](C)C(=O)NC1[C@H]2CN(c3nc4c(cc3F)c(=O)c(C(=O)O)cn4-c3ccc(F)cc3F)C[C@@H]12 (stereo not given in full),Potency,MCC-13,inactive
same,Potency,MCC-26,inactive
CCOC(=O)c1ccc(O)c(O)c1,outcome,HEK293T,inactive
same,Potency,MCC-26,inactive
same,Potency,MKL-1,5.96 µM (active)
CCC1=C[C@@H]2CN(C1)Cc1c([nH]c3ccccc13)[C@@](C(=O)OC)(c1cc3c(cc1OC)N(C)[C@H]1[C@@](O)(C(=O)OC)[C@H](OC(C)=O)[C@]4(CC)C=CCN5CC[C@]31[C@@H]54)C2,outcome,HACAT,inactive
same,Potency,MKL-2,0.0188 µM (active)
same,Potency,UISO,0.0119 µM (active)
CN1CCCN=C1/C=C/c1cccs1,outcome,HACAT,inactive
same,outcome,HEK293T,inactive
same,Potency,MCC-13,inactive
same,Potency,MCC-26,inactive
same,Potency,MKL-1,inactive
same,Potency,MKL-2,inactive
same,Potency,UISO,inactive
same,Potency,WaGa,inactive
CC(C)=CCNc1ncnc2c1ncn2[C@@H]1O[C@H](CO)[C@@H](O)[C@H]1O,Potency,NIH3T3 [1],7.5 µM (active)
same,Potency,MCC-13,8.41 µM (active)
same,Potency,MKL-1,1.68 µM (active)
same,Potency,MKL-2,0.944 µM (active)
same,Potency,UISO,1.88 µM (active)
same,Potency,WaGa,2.99 µM (active)
OC1(c2ccccc2)CCNCC1,outcome,NIH3T3 [1],inactive
same,Potency,MCC-13,inactive
same,Potency,MKL-1,inactive
same,Potency,MKL-2,inactive
same,outcome,NIH3T3 [2],inactive
same,Potency,UISO,inactive
same,Potency,WaGa,inactive
CCCCCCCCCCCCCC[N+](C)(C)C,Potency,NIH3T3 [1],23.7 µM (active)
same,Potency,MCC-26,16.8 µM (active)
same,Potency,MKL-1,1.19 µM (active)
same,Potency,MKL-2,1.19 µM (active)
same,Potency,UISO,2.37 µM (active)
same,Potency,WaGa,1.33 µM (active)
C[C@H](CN1CCCC1)C(=O)c1ccc(C(F)(F)F)cc1,max response,NIH3T3 [1],-14.5%
same,Potency,MCC-13,inactive
same,Potency,MCC-26,inactive
same,Potency,MKL-1,inactive
same,Potency,UISO,inactive
same,Potency,WaGa,inactive
CO[C@@H]1[C@@H](OC)[C@H](C)[C@@](O)(CC(=O)O)O[C@H]1[C@H](C)[C@H]1O[C@@]2(CC[C@@](C)([C@H]3CC[C@@](C)([C@@H]4O[C@@H]([C@H]5O[C@](C)(O)[C@H](C)C[C@@H]5C)C[C@@H]4OC4C[C@H](OC)[C@@H](OC)[C@H](C)O4)O3)O2)C[C@H](O)[C@H]1C (stereo not given in full),Potency,NIH3T3 [1],6.68 µM (active)
same,Potency,MCC-13,2.99 µM (active)
same,Potency,MKL-1,0.376 µM (active)
same,Potency,MKL-2,0.211 µM (active)
same,Potency,UISO,0.596 µM (active)
same,Potency,WaGa,0.335 µM (active)
CCCc1c2oc(C(=O)O)cc(=O)c2cc2c(=O)cc(C(=O)O)n(CC)c12,outcome,HACAT,inactive
same,Potency,MCC-13,inactive
same,Potency,MCC-26,inactive
same,Potency,MKL-1,inactive
same,Potency,MKL-2,inactive
same,outcome,NIH3T3 [2],inactive
same,Potency,UISO,inactive
same,Potency,WaGa,inactive
CN(C)CCOC(c1ccccc1)c1ccc(Br)cc1 (stereo not given),max response,NIH3T3 [1],-1.24%
same,Potency,MCC-13,inactive
same,Potency,MCC-26,inactive
same,Potency,MKL-1,inactive
same,Potency,UISO,inactive
same,Potency,WaGa,23.7 µM (active)
CCC(=O)O[C@]1(C(=O)COC)[C@@H](C)C[C@H]2[C@@H]3CCC4=CC(=O)C=C[C@]4(C)C3(F)[C@@H](O)C[C@@]21C (stereo not given in full),outcome,HACAT,inactive
same,Potency,MCC-13,inactive
same,Potency,MCC-26,inactive
same,Potency,MKL-1,inactive
same,Potency,MKL-2,inactive
same,Potency,UISO,inactive
same,Potency,WaGa,inactive
Cc1nc(N)nc(N)c1-c1ccc(Cl)c(Cl)c1,Potency,NIH3T3 [1],0.841 µM (active)
same,Potency,MCC-26,inactive
same,Potency,MKL-2,inactive
O=C(OCC(O)CO)c1ccccc1Nc1ccnc2c(C(F)(F)F)cccc12 (stereo not given),max response,NIH3T3 [1],-7.27%
same,Potency,MCC-13,inactive
same,Potency,MCC-26,inactive
same,Potency,UISO,inactive
same,Potency,WaGa,inactive
COc1cc(S(N)(=O)=O)cc(C(=O)O)c1OC,outcome,NIH3T3 [1],inactive
same,Potency,MCC-13,inactive
same,Potency,MKL-1,inactive
same,Potency,MKL-2,inactive
same,outcome,NIH3T3 [2],inactive
same,Potency,UISO,inactive
same,Potency,WaGa,inactive
COC(=O)[C@H]1[C@H]2C[C@@H]3c4[nH]c5cc(OC)ccc5c4CCN3C[C@H]2C[C@@H](OC(=O)/C=C/c2ccc(O)c(OC)c2)[C@@H]1OC,Potency,MCC-13,inactive
C=CC[N+]1([C@H]2C[C@H]3[C@@H]4CC[C@H]5C[C@H](OC(C)=O)[C@@H](N6CCCCC6)C[C@]5(C)[C@H]4CC[C@]3(C)[C@H]2OC(=O)CC)CCCCC1,max response,NIH3T3 [1],-0.979%
same,Potency,MCC-13,inactive
same,Potency,MCC-26,inactive
same,Potency,MKL-1,inactive
same,Potency,UISO,inactive
same,Potency,WaGa,inactive
CCCCCOc1ccccc1/C(=C\SC)n1ccnc1,max response,NIH3T3 [1],-29.1%
same,Potency,MCC-13,inactive
same,Potency,MCC-26,inactive
same,Potency,UISO,18.8 µM (active)
C[N+]1(CC2COC(c3ccccc3)(c3ccccc3)O2)CCCCC1 (stereo not given),max response,NIH3T3 [1],-38.8%
same,Potency,MCC-13,inactive
same,Potency,MCC-26,inactive
same,Potency,MKL-1,inactive
same,Potency,UISO,inactive
same,Potency,WaGa,inactive
CCCCC/C=C\C/C=C\CCCCCCCC(=O)NC(C)c1ccccc1 (stereo not given),max response,NIH3T3 [1],-26.3%
same,Potency,MCC-13,inactive
same,Potency,MCC-26,inactive
same,Potency,MKL-1,inactive
same,Potency,UISO,inactive
same,Potency,WaGa,inactive
CCCCCCCCCCCC[N+](C)(C)Cc1ccccc1,Potency,NIH3T3 [1],6.68 µM (active)
same,Potency,MCC-26,23.7 µM (active)
same,Potency,MKL-1,1.06 µM (active)
same,Potency,MKL-2,0.0944 µM (active)
same,Potency,UISO,1.19 µM (active)
same,Potency,WaGa,1.88 µM (active)
O=[N+]([O-])c1nccn1CO[C@@H](CO)[C@H](O)CO,outcome,HACAT,inactive
same,Potency,MCC-13,inactive
same,Potency,MCC-26,inactive
same,Potency,MKL-1,inactive
same,Potency,MKL-2,inactive
same,Potency,UISO,inactive
same,Potency,WaGa,inactive
CCCCCCCCCCCCCCCC[n+]1ccccc1,Potency,NIH3T3 [1],16.8 µM (active)
same,Potency,MCC-13,11.9 µM (active)
same,Potency,MKL-1,0.841 µM (active)
same,Potency,MKL-2,0.422 µM (active)
same,Potency,UISO,1.68 µM (active)
same,Potency,WaGa,2.11 µM (active)
Nc1c2ccccc2nc2ccccc12,Potency,NIH3T3 [1],21.1 µM (active)
same,Potency,MCC-13,18.8 µM (active)
same,Potency,MKL-1,3.35 µM (active)
CC(C(O)c1ccccc1)N(C)CCOC(c1ccccc1)c1ccccc1 (stereo not given),Potency,MCC-13,inactive
same,Potency,MCC-26,inactive
CCOC(=O)Cn1cccc1-c1nc(-c2ccc(OC)cc2)c(-c2ccc(OC)cc2)s1,outcome,NIH3T3 [1],inactive
same,Potency,MCC-13,inactive
same,Potency,MCC-26,inactive
same,outcome,NIH3T3 [2],inactive
same,Potency,UISO,inactive
same,Potency,WaGa,inactive
